# Experimental data from PubChem BioAssay (NCI).
# About 83,000 compounds went through this panel and 20% of them were active in at least one assay; those are over-represented in the sample as a whole.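 Interpretation: 100, growth as untreated; towards 0, rising growth inhibition; 0, no net growth; 0 to -100, cell death. Compounds scoring below 10 were considered active.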 A number with no mark means an inactive call.
# System: DU-145 prostate
# Assay: NCI-60 one-dose screen, 48 h (100 = growth as untreated, 0 = no growth, -100 = all killed)
# Details: 10 µM unless noted
row,Compound,growth [%]
1,COC(=O)c1sccc1-c1cc(O)c(C(=O)Nc2ccccc2)s1,99.1
2,O=C(C1=Cc2cc3ccccc3n2Cc2cnnn21)c1ccc(F)cc1,97.7
3,Cc1cccc(N2C(=O)/C(=C/C(Cl)=C/c3ccc([N+](=O)[O-])cc3)SC2=S)c1C,27.3
4,CS(=O)/C(C#N)=C\C=C\c1cccc(Cl)c1 (centres undefined),23.1
5,CCOC(=O)/C=C1\S/C(=N\Nc2cc(=O)[nH]c3ccc(Br)cc23)N(c2ccccc2)C1=O,85.2
6,Cc1ccc2nc(-c3ccc(C(=O)N/N=C/c4ccc([N+](=O)[O-])cc4)cc3)[nH]c2c1,103
7,COc1ccc(/C=C/C(c2cc(OC)c(OC)c(OC)c2)n2cncn2)cc1O (centres undefined),21
8,CCCCCCCCCCCCCCCCCCOc1ccccc1CC(=O)NCC[N+](C)(C)C,44.3
9,CCOC(=O)c1c(C)nc2ccccc2c1/C=C/c1ccc(F)cc1,89.6
10,N#Cc1c(-c2ccccc2)cc(-c2ccccc2)n(CCCCC(=O)NO)c1=O,20.2
11,COc1cc(Cc2cc(OC)c(O)c(OC)c2)cc(OC)c1O,117
12,COc1cc(/C=C/c2cc(/C=C/c3ccc(O)c(OC)c3)n(C(=O)Nc3ccc(Cl)cc3)n2)ccc1O,11.7
13,NS(=O)(=O)c1ccc(C(=O)NN2C(=O)c3ccccc3C2=O)cc1,105
14,CS(=O)(=O)c1ccc(-c2nc3ccccc3n2CC(=O)N/N=C/c2ccccc2)cc1,111
